Assay results from PubChem BioAssay (Tox21).
Results filed as inconclusive are left out. A call without a number means that no potency is given here. Activity calls are given as the source filed them. The call rests on the fitted dose curve; in most records, active means well fitted cell-killing curve with a large enough effect in the repeat runs (not every such curve was filed as active); inconclusive means weak or mixed curves, or effect the other way; inactive means no such curve, though single readings can be large or run the other way.

assay: qHTS assay to identify small molecule antagonists of the estrogen related receptor signaling pathway with the pleiotropic PPARgamma coactivator (PGC) from Tox21 10K library - cell viability counter screen (AID 1224840); details: PGC/ERR reporter cells viability, CellTiter-Fluor, 17.5 h; series mostly up to 92.4 µM; further: nearly all actives have a fitted effect of over 40% in size
Description: National Center for Advancing Translational Sciences [NCATS]
NIH Chemical Genomics Center [NCGC]
U.S. Environmental Protection Agency [EPA]
National Institutes of Environmental Health Sciences [NIEHS]
National Toxicology Program [NTP]
U.S. Food and Drug Administration [FDA]
Estrogen related receptors (ERRs), the first orphan nuclear receptors discovered, play an important role in the control of cellular energy metabolism. ERRs are required for high-energy production in response to the environmental challenges. The pleiotropic PPARgamma coactivator (PGC) is a major partner of ERR and a key regulator in energy homeostasis. Together they have been implicated in the etiology of metabolic disorders such as Type 2 diabetes and metabolic syndrome. ERR-alpha was also identified as an adverse marker for breast cancer progression; ERR-alpha-positive tumors have a poor prognosis. To screen and to identify environmental compounds that perturb the ERR and PGC/ERR signaling pathways could provide valuable information for potential therapeutic or preventive measures in the treatment of metabolic disease. To differentiate true PGC/ERR antagonists or agonist from cytotoxic substances, the assay is multiplexed with cell viability assay.
Tox21 Assay Protocol Summary:
The PGC/ERR cells were dispensed at 2,000 cells/5 ul/well in 1536-well white plates using a Multidrop dispenser. After the assay plates were incubated at a 37 C/5% CO2 incubator for 6 hours, 23 nL of compounds dissolved in DMSO, positive and negative controls or DMSO only was transferred to the assay plate by a pin tool. The plates were incubated at 37 C for 17.5 hours. 1 ul/well of CellTiter-Fluor reagent was added into the assay plates using a Flying Reagent Dispenser. After 30-minute incubation at 37 C/5% CO2, the fluorescence intensity in the plates was measured using a ViewLux plate reader.

| SMILES | Potency |
| --- | --- |
| C=CCCCCCCCCC(=O)O | inactive |
| OCc1ccccc1 | inactive |
| NCCCCCCN | inactive |
| C=CC[N+](C)(C)CC=C | inactive |
| OCc1cccc(Oc2ccccc2)c1 | inactive |
| Nc1nc(N)nc(-c2ccccc2)n1 | inactive |
| C[C@]12CCC(=O)C=C1CC[C@@H]1[C@@H]2[C@@H](O)C[C@@]2(C)[C@H]1CC[C@]2(O)C(=O)CO | inactive |
| O=C1C(c2[nH]c3ccccc3c2O)=Nc2ccccc21 | inactive |
| CCc1ccccc1CC | inactive |
| Cc1ccc(C(C)C)c(O)c1 | inactive |
| O=C1c2ccccc2CCc2ccccc21 | inactive |
| CC1(C)NC(=O)NC1=O | inactive |
| Cc1ccc2ncccc2c1 | inactive |
| C=Cc1ccc(C)cc1 | inactive |
| CN/C(=C\[N+](=O)[O-])NCCSCc1csc(CN(C)C)n1 | inactive |
| C=CC(C)CCCC(C)(C)O (stereo not given) | inactive |
| CSc1ccc(Cl)cc1 | inactive |
| CN(C)c1ccc(O)c2c1C[C@H]1C[C@H]3[C@H](N(C)C)C(=O)C(C(N)=O)=C(O)[C@@]3(O)C(=O)C1=C2O | inactive |
| O=S(=O)(O)c1ccccc1 | inactive |
| O=C(O)c1ccc(C(=O)O)c(C(=O)O)c1 | inactive |

| SMILES | Potency |
| --- | --- |
| CCNc1ccccc1 | inactive |
| CC(=O)Oc1ccc(C)cc1 | inactive |
| O=C(O)Cn1c(=O)n(Cc2ccc(Br)cc2F)c(=O)c2ccc(Cl)cc21 | inactive |
| CC(=O)OCc1ccccc1 | inactive |
| CC(C)=CCl | inactive |
| NCCN1CCNCC1 | inactive |
| c1ccc2c(c1)Cc1ccccc1-2 | inactive |
| CC(=O)OC1CC(C)OC(C)O1 (stereo not given) | inactive |
| CCCCOC(=O)c1ccc(N)cc1 | inactive |
| CC(=O)OCc1ccco1 | inactive |
| C=C(C)[C@H]1CC=C(C)C(=O)C1 | inactive |
| NCCNCCN | inactive |
| COc1cc(OC)c(C(=O)CCCN2CCCC2)c(OC)c1 | inactive |
| COCCOC(=O)c1ccccc1C(=O)OCCOC | inactive |
| O=C(O)CCCCCCCCC(=O)O | inactive |
| COc1ccc([N+](=O)[O-])cc1N | inactive |
| OC1C(O)C(O)C(O)C(O)C1O (stereo not given) | inactive |
| O=C(O)c1ccc(S(=O)(=O)N(Cl)Cl)cc1 | inactive |
| CC(=O)CC(C)(C)O | inactive |
| CCCCCCCCCCCC(=O)OC | inactive |
